Results filed as inconclusive are left out. Entries that show only a call come without a potency. Values without a mark were called inactive. Activity calls are given as the source filed them. The rule behind the calls is not given here.
Potency is the fitted concentration of half-maximal effect.

This test is described as follows: qHTS assay to identify small molecule antagonists of the estrogen related receptor signaling pathway with the pleiotropic PPARgamma coactivator (PGC) from Tox21 10K library (AID 1224841). Note: actives are mostly falling curves and most rising ones were filed inactive; nearly all actives have a fitted effect of over 50% in size. As to conditions: PGC/ERR reporter cell line, ONE-Glo luciferase, 18 h; series mostly up to 92.4 µM. An excerpt: U.S. Tox21 Program National Center for Advancing Translational Sciences [NCATS] NIH Chemical Genomics Center [NCGC] U.S. Environmental Protection Agency [EPA] National Institutes of Environmental Health Sciences [NIEHS] National Toxicology Program [NTP] U.S. Food and Drug Administration [FDA] Tox21 Assay Overview: Estrogen related receptors (ERRs), the first orphan nuclear receptors discovered, play an important role in the control of cellular energy metabolism. ERRs are required for high-energy production in response to the environmental challenges. The pleiotropic PPARgamma coactivator (PGC) is a major partner of ERR and a key regulator in energy homeostasis. Together they have been implicated in the etiology of metabolic disorders such as Type 2 diabetes and metabolic syndrome. ERR-alpha was also identified as an adverse marker for breast cancer progression; ERR-alpha-positive tumors have a poor prognosis. To screen and to identify environmental compounds that perturb the ERR and PGC/ERR signaling pathways could provide valuable information for potential therapeutic or preventive measures in the treatment of metabolic disease. For identifying PGC/ERR antagonists, PGC/ERR cell line (provided by NTP) has been used to screen Tox21 10K library.
Tox21 Assay Protocol Summary: The PGC/ERR cells were dispensed at 2,000 cells/5 ul/well in 1536-well white plates using a Multidrop dispenser. After the assay plates were incubated at a 37 C/5% CO2 incubator for 6 hours, 23 nL of compounds dissolved in DMSO, positive and negative controls or DMSO only was transferred to the assay plate by a pin tool. The plates were incubated at 37 C for 18 hours. 4 ul/well of One-Glo reagent was added into the assay plates using a Flying Reagent Dispenser. After 30-minute incubation at room temperature, the luminescence intensity in the plates was measured using a ViewLux plate reader.
Turning to `C=CCOC(=O)CCC1CCCCC1`, the Potency result was “inactive”.

`CCCOC(C(=O)OC1CCN(C)CC1)(c1ccccc1)c1ccccc1`: the Potency entry is “inactive”.

In the case of `CCCCCCCCCCCCCCOS(=O)(=O)O`, the Potency result was “inactive”.

In the case of `CN(C)CCCN1c2ccccc2Sc2ccccc21`, the Potency result was “inactive”.

Take `C#Cc1cccc(Nc2ncnc3cc(OCCOC)c(OCCOC)cc23)c1`: the Potency is 8.41 µM (active).

Consider `CCCCC(CC)CN1C(=O)C2C3C=CC(C3)C2C1=O` (stereo not given), for which the Potency entry was “inactive”.

Regarding `O=C(c1ccc(F)cc1)C1CCN(CCn2c(=S)[nH]c3ccccc3c2=O)CC1`, the Potency is 26.6 µM (active).

As for `Nc1cccc([N+](=O)[O-])c1`, the Potency entry is “inactive”.

Take `O=C1CCCCCCCCCCCC(=O)OCCO1`: the Potency result is “inactive”.

On to `COc1ccc(C(=O)N2CCN(CC(=O)N3CCOCC3)CC2)cc1`, for which the Potency result was “inactive”.

Consider `COc1ccc(C(=O)c2ccc(OC)cc2O)c(O)c1`, for which the Potency result is “inactive”.

Consider `C=CC(=O)OCCOc1ccccc1`, for which the Potency entry is “inactive”.

Regarding `CCOC(=O)Cc1cccc2ccccc12`, the Potency entry was “inactive”.

In the case of `O=C(Nc1ccc(S(=O)(=O)N2CCOCC2)cc1)c1cc(Cl)ccc1NS(=O)(=O)c1ccc(Cl)s1`, the Potency entry was “inactive”.

With `COc1ccc(C)cc1[N+](=O)[O-]`, the Potency result was “inactive”.

For `Brc1c2ccccc2c(Br)c2ccccc12`, the activity, negative = inhibition was 52.5% [at 8.39 µM].

As for `CC(C)CC(=O)C1C(=O)c2ccccc2C1=O`, the Potency was 27.3 µM (active).

As for `COc1cc2nc(N(C)CCCNC(=O)C3CCCO3)nc(N)c2cc1OC` (stereo not given), the Potency is 15 µM (active).

Take `CC(C)C[C@H]1C(=O)N2CCC[C@H]2[C@]2(O)O[C@](NC(=O)[C@@H]3C=C4c5cccc6[nH]c(Br)c(c56)C[C@H]4N(C)C3)(C(C)C)C(=O)N12`: the Potency is 16.4 µM (active).

`CN1CCC(N(Cc2cccs2)c2ccccc2)CC1`: the Potency entry was “inactive”.

For the compound `CC(COCCO)OCCO` (stereo not given), the Potency entry was “inactive”.

In the case of `C=C1C(=C/C=C2\CCC[C@]3(C)[C@@H]([C@H](C)/C=C/[C@@H](O)C4CC4)CC[C@@H]23)C[C@@H](O)C[C@@H]1O`, the Potency was 29.8 µM (active).

In the case of `ClCCOCCOCCCl`, the Potency result is “inactive”.

Take `O=S(c1cc(Cl)cc(Cl)c1O)c1cc(Cl)cc(Cl)c1O`: the Potency result is “inactive”.

For the compound `CCCn1cnc2c1c(=O)n(CCCCC(C)=O)c(=O)n2C`, the Potency entry was “inactive”.

With `COC(C)OC`, the Potency entry is “inactive”.

For the compound `CCn1cc(C(=O)O)c(=O)c2cnc(N3CCNCC3)nc21`, the Potency result was “inactive”.

As to `CCN(CC)CCNc1ccc(CNC=O)c2sc3ccc(OC)cc3c(=O)c12`, the Potency entry was “inactive”.

With `OC(C#CCN1CCCC1)(c1ccccc1)c1ccccc1`, the Potency result is “inactive”.

As for `CCC(=O)O[C@]1(C(=O)CCl)[C@@H](C)C[C@H]2[C@@H]3CCC4=CC(=O)C=C[C@]4(C)[C@@]3(F)[C@@H](O)C[C@@]21C`, the Potency entry was “inactive”.

Consider `CN(C)c1ccc(C(c2ccccc2)c2ccc(N(C)C)cc2)cc1`, for which the Potency was 27.3 µM (active).

Consider `Cc1cccc(C)c1OCC(=O)N[C@@H](Cc1ccccc1)[C@@H](O)C[C@H](Cc1ccccc1)NC(=O)[C@H](C(C)C)N1CCCNC1=O`, for which the Potency is 13.3 µM (active).

For the compound `OCc1cc(C(O)CNCCCCCCOCCCCc2ccccc2)ccc1O` (stereo not given), the Potency entry is “inactive”.

Consider `C[Si](C)(CCCN)O[Si](C)(C)CCCN`, for which the Potency entry is “inactive”.

In the case of `CCCCCCCC/C=C\CCCCCCCC(=O)OCC`, the Potency entry was “inactive”.

For `CCCCCCCCCCCCN1CCCCCC1=O`, the Potency result was “inactive”.

Take `CCCCCCc1ccc(-c2ccc(C#N)cc2)cc1`: the Potency result was “inactive”.

On to `CN(C)CCOC(c1ccccc1)c1ccc(Br)cc1` (stereo not given), for which the Potency result was “inactive”.

For `COc1cc(C(=O)OCCCN2CCCN(CCCOC(=O)c3cc(OC)c(OC)c(OC)c3)CC2)cc(OC)c1OC`, the Potency result was “inactive”.

Consider `OC[C@H]1O[C@@H](OCCc2ccc(O)cc2)[C@H](O)[C@@H](O)[C@@H]1O`, for which the Potency entry is “inactive”.

The values above are taken from PubChem BioAssay (Tox21).
